The target in the assay is Follistatin (Homo sapiens) (UniProt P19883). The assay can be described thus: FST protein binding to printed compounds – biochemical, small-molecule microarray, 635/667 nm fluorescence, primary screen (AID 1132). As to conditions: 635 nm fluorescence, higher = more signal.
Chain of Follistatin (Homo sapiens) (P19883 whole entry, looked up): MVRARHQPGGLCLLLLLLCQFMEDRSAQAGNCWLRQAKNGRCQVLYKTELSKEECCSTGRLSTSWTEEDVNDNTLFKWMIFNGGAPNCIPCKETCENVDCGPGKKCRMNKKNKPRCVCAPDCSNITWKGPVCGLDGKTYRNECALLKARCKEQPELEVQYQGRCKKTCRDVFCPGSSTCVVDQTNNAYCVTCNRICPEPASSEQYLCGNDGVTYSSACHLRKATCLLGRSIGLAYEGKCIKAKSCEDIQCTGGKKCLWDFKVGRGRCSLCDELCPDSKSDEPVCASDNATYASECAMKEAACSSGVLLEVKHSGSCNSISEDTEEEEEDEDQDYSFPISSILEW
For `CSCC[C@@H]1NC(=O)CC=C[C@@H](C)COC(=O)[C@H](C)COC1=O`, the composite z-score was 1.45.
`CC1(C)O[C@H]2O[C@H]([C@H](O)CON=C3[C@H]4CCn5c(=O)n(-c6ccccc6)c(=O)n5[C@H]4[C@H](O)[C@@H]4O[C@H]34)[C@H](O)[C@H]2O1` had a composite z-score of 0.154.
Then `COc1cccc([C@H]2Oc3ccc(OC)cc3C(=NO[C@@H](C)c3cc(-c4c(C)cc(C)cc4C)no3)[C@@H]2O)c1`, with -2.57; and `CC(=O)OC[C@H]1O[C@H](C#CCCc2ccccc2)C=C[C@@H]1OC(C)=O`, with 0.518.
Turning to `CC(C)=CCCC(C)=CCON=C1C[C@@H](O)[C@@H](O)[C@@H]2[C@@H]3C(=O)N(C4CCCCC4)C(=O)[C@@H]3CC[C@H]12`, the composite z-score is 1.06.
`COC(=O)[C@H](C)NC(=O)CCC1CC(OC(=O)NCc2ccc3c(c2)OCO3)CC2(CCCC(COC(=O)NCCc3ccc(Cl)cc3)O2)O1` (stereo partly specified) registered a composite z-score of 0.758.
For `COC(=O)[C@H](C)NC(=O)CCC1CC(OC(=O)NCCc2ccc(F)cc2)CC2(CCCC(COC(=O)NCC3CCCCC3)O2)O1` (stereo partly specified), the composite z-score worked out at 0.639.
Then `CCN1C(=O)[C@H]2[C@H]3[C@H](O)[C@H](O)CC(=NO[C@H](C)c4cn([C@H](CO)Cc5ccccc5)nn4)[C@@H]3CC[C@H]2C1=O`, with 0.758.
In the case of `CCN1C(C)=C(C(=O)OC)[C@@H](c2ccccc2)N2C(=O)[C@](O)(C(=O)OC)CC(C(C)=O)=C12` it was 0.398; in that of `C=CC[C@@H]1C=C[C@H](ON=C(C)CCN2CCCCc3nc(C)c(C)cc32)[C@@H](CO)O1`, 1.39.
`CC(C)=NOC(C)CN1CCCCc2nc(C)c(C)cc21` (stereo unspecified) displayed a composite z-score of 0.886.
In the case of `CCOC(=O)[C@H](Cc1ccccc1)NC(=O)CCC1CC(OC(=O)NCCc2ccc(F)cc2)CC2(CCCC(COC(=O)NCCOc3ccccc3)O2)O1` (stereo partly specified) it was 0.557.
`Cc1ccc(S(=O)(=O)N[C@@H]2COC(=O)CC=C[C@@H](C)[C@H](NS(=O)(=O)c3ccc(C)cc3)COC(=O)[C@H](C)NC(=O)CC=C[C@H]2C)cc1` came in with a composite z-score of 0.72.
Compound `CCOC(=O)CCN1C(=O)[C@H]2[C@H]3[C@H](O)[C@H](O)CC(=NOCC(C)C)[C@@H]3CC[C@H]2C1=O` returned a composite z-score of 0.91.
Regarding `CC(=O)OC[C@H]1O[C@H](CCON=C(C)CCN2CCCc3nc(C)c(C)cc32)C=C[C@@H]1OC(C)=O`, the composite z-score stood at 1.15.
Then `Cc1cc2c(nc1C)CCCCN2CC(O)CN1CCCc2nc(-c3ccc(Br)cc3)ccc21` (stereo unspecified), with 1.06; and `CC(C)(C)N1C(=O)[C@H]2[C@@H]3C(=CC[C@H]2C1=O)C(=O)[C@H]1O[C@H]1[C@H]3O`, with 0.1; and `CC(CCN1CCCc2nc(C)c(C)cc21)=NOC[C@@H](C)[C@H](OCc1ccccc1)C(C)C`, with -0.516.
In the case of `CON=C(C)CCC(=O)OC[C@H]1O[C@H](C#Cc2ccccc2)C=C[C@@H]1Oc1ccc(C)cc1` it was 0.398; in that of `C[C@@H]1CC[C@@H](C(=O)O)N[C@H]1c1cccc(N2CCOCC2)c1`, 0.769; in that of `O=C1C2=CC[C@H]3C(=O)N(C4CCCCC4)C(=O)[C@H]3[C@H]2[C@H](O)[C@@H]2O[C@H]12`, -0.864.
`CCOC(=O)[C@H](Cc1ccccc1)NC(=O)CCC1CC(OC(=O)NCCc2ccc(F)cc2)CC2(CCCC(COC(=O)NCc3cccc(C(F)(F)F)c3)O2)O1` (stereo partly specified) had a composite z-score of 0.787.
In the case of `O=C1[C@H]2[C@H]3[C@H](O)[C@H](O)CC(=NO[C@@H]4O[C@H](CO)[C@@H](O)[C@H](O)[C@H]4O)[C@H]3CC[C@H]2C(=O)N1C[C@@H]1CCCO1` it was -0.438.
Compound `CC(CCC(=O)OC[C@H]1O[C@H](C#Cc2ccccc2)C=C[C@@H]1Oc1ccc(C)cc1)=NOC[C@@H](C)[C@H](OCc1ccccc1)C(C)C` returned a composite z-score of -0.554.
As for `C[C@@H]1CC[C@H]2C(=O)OC(Cc3ccccc3)CN2[C@H]1c1ccc(Br)cc1` (stereo partly specified), the composite z-score stood at 0.329.
`COC(=O)CC=C[C@@H](C)[C@@H](C=NOC[C@@H](O)COCc1ccco1)OC` registered a composite z-score of 1.15.
In the case of `CCc1cc2c(nc1CC)CCN(CCC(C)=NOC[C@@H](C)[C@H](OCc1ccccc1)C(C)C)C2` it was -0.862; in that of `O=C1C2=CC[C@H]3C(=O)N(C[C@@H]4CCCO4)C(=O)[C@H]3[C@H]2[C@H](O)[C@@H]2O[C@H]12`, 0.0235; in that of `CCOC(=O)CCN1C(=O)[C@H]2[C@H]3[C@H](O)[C@H](O)CC(=NNC(=O)OCC)[C@H]3CC[C@H]2C1=O`, 0.799.
In turn, `COc1ccc2c(c1)O[C@@H](c1cccc(C(F)(F)F)c1)[C@H](O)C2=O` gave a composite z-score of 0.282.
`COC(=O)CC=C[C@@H](C)[C@@H](C=NOC(C)CN1CCCCc2nc(C)c(C)cc21)NS(=O)(=O)c1ccc(C)cc1` (stereo partly specified) yielded a composite z-score of 0.927.
`CCOC(=O)[C@H](Cc1ccccc1)NC(=O)CCC1CC(OC(=O)NCc2cccc3ccccc23)CC2(CCCC(COC(=O)NCCc3ccccc3OC)O2)O1` (stereo partly specified) registered a composite z-score of 0.798.
For the compound `O=C1C=C[C@@H](O)[C@@H]2[C@@H]3C(=O)N(c4cccc(Oc5ccccc5)c4)C(=O)[C@@H]3CC[C@@H]12`, the composite z-score was determined as 0.464.
With `O=C1C=C[C@@H](O)[C@@H]2[C@@H]3C(=O)N(Cc4ccccc4)C(=O)[C@@H]3CC[C@@H]12`, the composite z-score amounted to 0.415.
The compound `COC(=O)[C@H](C)NC(=O)CCC1CC(OC(=O)NCc2ccc3c(c2)OCO3)CC2(CCCC(COC(=O)NCc3ccccc3)O2)O1` (stereo partly specified) came in with a composite z-score of 0.653.
For the compound `COc1ccc(COC(=O)NN=C2C[C@@H](O)[C@@H](O)[C@@H]3[C@@H]4C(=O)N(C(C)(C)C)C(=O)[C@@H]4CC[C@@H]23)cc1`, the composite z-score is 0.542.

The values are drawn from PubChem BioAssay.
